JMJD2A Tudor inh: qHTS Assay for Inhibitors of JMJD2A-Tudor Domain; Lysine-specific demethylase 4A (Homo sapiens), O75164; AlphaScreen JMJD2A-Tudor / H3K4me3 peptide binding; Potency, µM (series often up to 114 µM), without a hit: at the highest dose activity change, negative = inhibition, usual class: inhibitors; 390,000 tested, 4.4% active; AID 504339, 2011; note: % is set by controls: 0 for no effect and ±100 for the full control effect; nearly all actives have a fitted effect of over 50% in size
Target sequence (O75164 whole entry, looked up, the tested form may be a part): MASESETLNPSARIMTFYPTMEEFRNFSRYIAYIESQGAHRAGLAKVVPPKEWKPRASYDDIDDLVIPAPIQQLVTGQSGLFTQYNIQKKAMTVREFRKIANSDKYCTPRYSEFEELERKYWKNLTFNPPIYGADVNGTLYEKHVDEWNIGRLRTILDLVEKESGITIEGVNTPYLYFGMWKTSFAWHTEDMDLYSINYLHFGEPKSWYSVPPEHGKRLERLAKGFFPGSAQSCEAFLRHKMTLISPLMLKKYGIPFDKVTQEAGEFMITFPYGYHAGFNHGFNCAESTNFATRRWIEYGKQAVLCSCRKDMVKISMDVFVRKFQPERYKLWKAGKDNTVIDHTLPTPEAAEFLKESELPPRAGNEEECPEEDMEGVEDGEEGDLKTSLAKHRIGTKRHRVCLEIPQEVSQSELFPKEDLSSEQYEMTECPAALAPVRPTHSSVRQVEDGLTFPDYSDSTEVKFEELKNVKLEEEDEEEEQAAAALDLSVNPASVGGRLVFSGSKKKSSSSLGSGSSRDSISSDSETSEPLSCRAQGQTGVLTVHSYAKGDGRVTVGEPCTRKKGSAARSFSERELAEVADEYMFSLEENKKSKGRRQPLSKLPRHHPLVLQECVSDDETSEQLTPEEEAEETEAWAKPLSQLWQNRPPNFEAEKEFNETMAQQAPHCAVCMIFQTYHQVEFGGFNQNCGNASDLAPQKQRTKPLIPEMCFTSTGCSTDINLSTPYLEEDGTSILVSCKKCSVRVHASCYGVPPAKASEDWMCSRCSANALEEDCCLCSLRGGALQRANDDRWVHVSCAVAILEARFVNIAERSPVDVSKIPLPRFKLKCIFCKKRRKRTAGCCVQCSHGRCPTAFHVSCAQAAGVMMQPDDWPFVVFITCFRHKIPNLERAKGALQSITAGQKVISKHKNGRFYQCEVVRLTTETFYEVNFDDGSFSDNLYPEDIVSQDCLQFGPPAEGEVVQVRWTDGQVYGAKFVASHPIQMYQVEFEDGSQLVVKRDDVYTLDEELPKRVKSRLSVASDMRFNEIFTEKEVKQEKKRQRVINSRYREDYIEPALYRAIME
L3MBTL1 inh: qHTS Assay for the Inhibitors of L3MBTL1; Lethal(3)malignant brain tumor-like protein 1 (Homo sapiens), Q9Y468; AlphaScreen L3MBTL1–H3K9me1 peptide binding; Potency, µM (doses to about 57.1 µM), inactives show top-dose activity, negative = inhibition, hits mostly inhibitors; 230,000 tested, 0.66% active; AID 485360, 2010; note: % is set by controls: 0 for no effect and ±100 for the full control effect; nearly all actives have a fitted effect of over 60% in size
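AlphaScreen assay: L3MBTL1 (50 nM final) was preincubated 30 min at room temperature with biotinylated H3(1-15)K9me1 peptide (75 nM final), then 30 min with library compounds; streptavidin donor and nickel chelate acceptor beads (10 ug/mL final) added, 30 min dark.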
BAZ2B block: qHTS Assay for Inhibitors of BAZ2B; AlphaScreen BAZ2B-H3K14Ac peptide displacement; Potency, µM (doses to about 114 µM), for the others: top-dose activity change, negative = inhibition, actives largely listed as inhibitors; Bromodomain adjacent to zinc finger domain protein 2B (Homo sapiens), Q9UIF8; 360,000 tested, 4.4% active; note: % is set by controls: 0 for no effect and ±100 for the full control effect; nearly all actives have a fitted effect of over 60% in size
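AlphaScreen displacement: compounds (up to 110uM) incubated 30 min at room temperature with a preformed 50 nM BAZ2B/50 nM biotinylated H3K14Ac peptide complex in PBS pH 7.4 with Tween-20. Donor and acceptor beads at 10 ug/mL final added, 20 min light-protected before reading.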
HP1b binding inh: HTS for Inhibitors of HP1-beta Chromodomain Interactions with Methylated Histone Tails. AlphaScreen HP1-beta / biotin-H3K9me3 peptide binding. Potency, µM (doses to about 114 µM), for inactives: at the highest dose activity change, negative = inhibition, most hits filed as inhibitors. AID 540317, 2011. 390,000 tested, 0.56% active; note: nearly all actives have a fitted effect of over 70% in size
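HP1-beta protein (50 nM final) preincubated 30 min at room temperature with biotinylated H3(1-18)K9me3 peptide (50 nM) in PBS pH 7.4, 0.01% Tween-20, then compound added for 30 min. AlphaScreen streptavidin donor/nickel chelate acceptor beads (10 ug/mL final), 30 min dark, luminescence read.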
Sfp PPTase inh: qHTS Assay for Inhibitors of Bacillus subtilis Sfp phosphopantetheinyl transferase (PPTase) | Potency, µM, for inactives: largest response in the series, negative = inhibition, hits mostly inhibitors | 4'-phosphopantetheinyl transferase ffp (Bacillus subtilis), Q9F4F7 | 310,000 tested, 3.5% active | Biochemical Sfp PPTase activity, qHTS;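 note: the enzyme is Sfp with the accession as filed and its product quenches rhodamine fluorescence; 0% = enzyme reaction without inhibitor and -100% = no enzyme wells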
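With Hepes-Na pH 7.6 buffer containing 10 mM MgCl2, Sfp (15 nM) modified BHQ-2-YbbR (12.5 uM) using rhodamine-CoA (5 uM). Two reads 30 minutes apart at 525/598 nm yielded each well's rate.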
G9a inh: qHTS Assay for Inhibitors of Histone Lysine Methyltransferase G9a | G9a H3K9 monomethylation, AlphaScreen, 2 h | Histone-lysine N-methyltransferase EHMT2 (Homo sapiens), Q96KQ7 | Potency, µM (series often up to 102 µM), for the others: at the top dose activity, negative = inhibition, most hits filed as inhibitors | 350,000 tested, 8.8% active; note: % is set by controls: 0 for no effect and ±100 for the full control effect; nearly all actives have a fitted effect of over 75% in size
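Signal arises when biotinylated H3K9 peptide, once monomethylated, bridges streptavidin donor and antibody-captured acceptor beads. Enzyme at 20 nM was preincubated 15 min with test compounds; peptide 500 nM and SAM 20 uM then reacted for 2 h.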
Numbers without * were called inactive; ? = inconclusive; . = no result given; [ ] = another dose, or the depositor's remark. Most compounds without a hit are left out; they make up all but 12% or so of the library. Calls come from the whole dose curve; as a rule, active = well fitted curve in the direction sought with a large enough effect; inconclusive = small, poorly fitted or top-dose-only effect, or another doubt; inactive = no such curve, though single readings can be large; an effect the other way counts as inactive or inconclusive. Potency is the fitted concentration of half-maximal effect.

SMILES	JMJD2A Tudor inh	L3MBTL1 inh	BAZ2B block	HP1b binding inh	Sfp PPTase inh	G9a inh
CC(C)(C)C(=O)Nc1cc(S(=O)(=O)N2CCCCC2)ccc1N1CCCCC1	-21%	.	2%	28%	-6%	40µM*
Cc1cc(=O)[nH]c2[nH][nH]c(=O)c12	6.3µM*	.	.	8%	.	.
CC(C)C(=O)Nc1cccc(C(=O)Nc2nnc(C(C)C)s2)c1	0%	3%	10%	41%	15%	0%[59 µM]
O=C(Oc1cccc2cccnc12)c1cccc([N+](=O)[O-])c1	50µM*	?	16µM*	2%	1%	9%
O=C(O)c1ccc(N/N=C/c2cc3cc4c(cc3nc2Cl)OCCO4)cc1	-29%	.	79µM*	10%	3%	?
COc1cc(CNCCNC(=O)c2cccs2)cc(OC)c1OC	28µM*	14%	89µM*	-21%	-15%	.
CCOC(=O)c1c(C)[nH]c(C)c1C(=O)COC(=O)c1cc2ccccc2cc1O	?	-19%	?	-15%	12%	50µM*
COc1ccc(NC(=O)C(=O)NCC(c2cccnc2)N2CCc3ccccc3C2)cc1 (stereo not given)	40µM*	.	10µM*	?	.	14µM*
O=C(O)CCSc1ccc([N+](=O)[O-])cc1[N+](=O)[O-]	-19%	3%	?	13%	45µM*	?
CC(/C=N/N1CCN(c2ccccc2)CC1)=C\c1ccco1	-31%	-21%	-34%[57.1 µM]	-17%	11%	-21%
COc1cc(/C=C/C(=O)OCC(=O)Nc2ccc(NC(C)=O)cc2)cc(S(=O)(=O)N2CCc3ccccc32)c1OC	-30%	-19%	.	24%	9%	-50%
C#CCOc1ccc(C2C3=C(CCCC3=O)N(CC(=O)O)C3=C2C(=O)CCC3)cc1Br	-5%	.	5%	27%	-12%	?
CC1CC2C(C(O)C[C@]3(C)C2CC[C@]3(O)C(=O)CO)[C@]2(C)C=CC(=O)C=C12 (stereo not given in full)	.	.	.	.	2%	-47%[2.33 µM]
COc1ccc(C)cc1S(=O)(=O)NCC(c1cccnc1)N1CCc2ccccc2C1 (stereo not given)	-32%	.	?	26%	-15%	?
O=S(=O)(c1ccc(-c2cc(C(F)(F)F)on2)s1)N1CCN(c2cccc(Cl)c2)CC1	-1%	.	2%	38%	.	?
CN(Cc1ccccc1)c1nc(-c2cccc([N+](=O)[O-])c2)nc2ccccc12	32µM*	4%	-24%	-8%	6%	4%[59 µM]
Cc1cc(C(=O)COc2cc(F)ccc2[N+](=O)[O-])c(C)n1C1CC1	?	-19%	?	-7%	4%	35µM*
Cc1ccc(CN(C)C(=O)c2cc(COc3cccc(C(F)(F)F)c3)on2)o1	-22%	.	-5%	3%	20µM*	32µM*
COC(=O)C1(C)C=CC2(CCCCC2)N1C(=O)c1ccccc1 (stereo not given)	.	.	.	.	16%	.
CC(C)Oc1ccc(CCc2n[nH]c(=S)n2-c2ccccc2)cc1	-33%	-6%	-23%	-9%	3%	2.5µM*
O=C(Nc1ccc(-c2csc(Nc3ccc(Cl)cc3)n2)cc1)c1ccccc1	-11%	4%	.	25%	.	.
COC(=O)/C=C1\SC(N2CCOCC2)=C(c2ccc(OC)cc2)C1=O	-13%	-8%	45µM*	-9%	-86%	2µM*
CC(C)N1CCC2(CC1)C(C#N)=C(N)NC(S)=C2C#N	.	-14%	-10%	.	-9%	1.6µM*
[O-][n+]1c(/C=C/c2ccccc2)ccc2ccccc21	-26%	7%	?	-10%	-2%	8%
COc1ccc(CC(=O)Nc2ccccc2N2CCCCC2)cc1OC	-15%	-9%	-16%	9%	1%	20%
SMILES	JMJD2A Tudor inh	L3MBTL1 inh	BAZ2B block	HP1b binding inh	Sfp PPTase inh	G9a inh
O=C1c2nccnc2C(=O)N1c1ccc(C(F)(F)F)cc1	-14%	2%	-39%	25%	9%	50µM*
COc1cc(NS(=O)(=O)c2ccc(N/C=C(\C#N)c3nc4ccccc4o3)cc2)nc(OC)n1	?	-11%	?	-1%	15%	16%[2.33 µM]
CCOC(=O)c1cccc(N2CC3CNC(=O)C2(C(=O)OC)N3C)c1 (stereo not given)	-20%	1%	.	21%	.	.
CCN(CC(=O)Nc1ccc(NC(C)=O)cc1)C(=O)CCCOc1ccc(C(C)(C)C)cc1	-25%	6%	-5%	3%	.	-43%[12.7 µM]
Cn1c(SCCC#N)nnc1-c1ccc(F)cc1	.	10%	.	.	20%	-1%
CCN(CC)c1nn2c(=O)c(C(=O)NCc3ccccc3Br)cnc2s1	-13%	.	0%	46%	.	5%[59 µM]
CS(=O)(=O)Nc1ccccc1C(=O)OCc1cc(=O)n2nc(C3CCCCC3)sc2n1	-21%	.	-8%	-16%	.	0%[59 µM]
COc1ccc(CNC(=O)CNS(=O)(=O)c2cccc(C#N)c2)cc1OC	-20%	.	-15%	19%	-1%	50µM*
COCCN=C1OC(=O)N2C(=O)C3=C4C(C[C@H]5C(=O)N(c6ccccc6)C(=O)[C@H]5[C@H]4[C@@]12Cc1ccccc1)[C@H]1C(=O)N(c2ccccc2)C(=O)[C@H]1[C@H]3C (stereo not given in full)	.	.	.	.	24%	.
CC(/C=N/n1c(-c2ccc(C)cc2)n[nH]c1=S)=C\c1ccco1	?	-14%	-29%	?	50µM*	1.3µM*
COc1cccc(N=Cc2nc(-c3ccccc3)oc2OC(C)=O)c1	-11%	10%	-2%	26%	-16%	50µM*
COc1ccc(N2CCN(C(=O)C3CCCN(S(=O)(=O)c4ccc(C)cc4)C3)CC2)cc1 (stereo not given)	-30%	.	40µM*	?	2%	?
COCCNCC(=O)N1CCCCCC1	3.5µM*	?	50µM*	-29%	0%	8.9µM*
CCCCCSc1nnc2c(n1)OC(c1cccn1C)N(C(C)=O)c1ccccc1-2 (stereo not given)	28µM*	-9%	?	?	-2%	?
Nc1nc(-c2ccc(Cl)c(Cl)c2)c(-c2ccncc2)s1	.	.	.	.	22µM*	.
COc1ccc(Br)cc1CN(C)CC(=O)Nc1cccc(S(N)(=O)=O)c1	-6%[11.4 µM]	-3%	-19%	40%	13%	13%
